Hit rate of the full screen: of about 370,000 compounds, about 1,100 (0.3%) were called active. Rule as the data show it: active = inhibition above about 13%; inactive = the rest. The full list was thinned out, with actives kept by preference.
These molecules were tested against Methyl-CpG-binding domain protein 2 (Homo sapiens) (UniProt Q9UBB5) (assay: MBD2-DBD methyl-oligonucleotide interaction blockers – biochemical, TR-FRET, DNA-binding domain, human, primary screen (AID 686964)). Details: MBD2 binding to methylated oligonucleotide, at 4.4 µM, stronger effect = higher value.
Methyl-CpG-binding domain protein 2 (Homo sapiens), sequence (Q9UBB5 whole entry, looked up, the tested form may be a part): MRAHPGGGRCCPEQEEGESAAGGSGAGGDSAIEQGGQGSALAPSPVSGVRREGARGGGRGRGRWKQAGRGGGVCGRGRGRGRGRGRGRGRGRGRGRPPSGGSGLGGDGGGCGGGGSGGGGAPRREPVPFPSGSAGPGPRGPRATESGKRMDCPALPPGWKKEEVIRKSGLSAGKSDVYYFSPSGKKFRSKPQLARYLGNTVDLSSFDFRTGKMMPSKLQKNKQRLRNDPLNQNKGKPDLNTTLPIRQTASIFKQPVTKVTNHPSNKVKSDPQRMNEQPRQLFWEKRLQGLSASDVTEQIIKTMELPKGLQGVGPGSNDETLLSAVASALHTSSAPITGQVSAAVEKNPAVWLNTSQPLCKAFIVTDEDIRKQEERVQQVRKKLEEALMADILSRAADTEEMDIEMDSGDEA
With `O=C1NC(=O)N(Cc2ccco2)C(=O)/C1=C\c1ccc(-c2ccc(F)cc2)o1` the inhibition was 31.9% (active).
For `COC(=O)C1=C(c2ccccc2OCc2ccccc2)C[C@@H]2CC[C@H]1N2C(=O)NCc1ccc(OC)cc1`, the inhibition was -6.77% (inactive).
With `CSc1ccc(C(=O)C2CCCN(Cc3ccn[nH]3)C2)cc1` (stereo not given) the inhibition was -7.23% (inactive).
`CN(C)C(=O)Oc1cc(=O)n2c3c(cccc13)CCC2` was tested, and the inhibition was -1% (inactive).
`COc1ccc(N2C(=O)/C(=C/c3ccco3)C(=O)NC2=S)cc1` was tested, and the inhibition was 32% (active).
For `O=C(O)C1CSC(c2cccnc2)N1` (stereo not given), the inhibition was -2.74% (inactive).
`O=C(O)CCn1cc(C=C2C(=O)NC(=S)NC2=O)c(-c2cccc(Br)c2)n1` was tested, and the inhibition was 2.88% (inactive).
`CO[C@H]([C@H](C)/C=C/N(C)C=O)[C@@H](C)C(=O)CC[C@H](C)[C@H](O)[C@H](C)[C@H]1OC(=O)/C=C/C(C)=C/[C@H](O)[C@H](OC)C[C@@H]2C=CC[C@@H](C[C@H](OC)[C@@]3(CO3)[C@@H](OC)C[C@@H](OC)[C@@H]1C)O2` was tested, and the inhibition was 3.68% (inactive).
In the case of `Cc1ccnc(-n2c(C)cc(/C=C3\C(=O)NC(=S)N(C)C3=O)c2C)c1`, the inhibition is reported as -7.85% (inactive).
`COc1cc2nc(N3CCN(C(=O)[C@@H]4CCCO4)CC3)nc(N)c2cc1OC` was tested, and the inhibition was 2.48% (inactive).
With `Cc1cc(/C=C2/C(=O)NC(=O)N(Cc3ccco3)C2=O)c(C)n1-c1ccc(C(=O)O)cc1` the inhibition was 23.8% (active).
In the case of `COP(=O)(Sc1ccccc1)C(Cc1ccccc1)NC(=O)OCc1ccccc1` (stereo not given), the inhibition is reported as 1.01% (inactive).
With `CC(C)c1ccc(-n2c(O)c(/C=N/N3CCOCC3)c(=O)[nH]c2=S)cc1` the inhibition was -0.85% (inactive).
`Cc1ccccc1CCC[C@@H](CC1CCCCC1)CN(C)C(=O)Oc1ccccc1` was tested, and the inhibition was -0.69% (inactive).
`CC(C)(C)[C@]1(O)C[C@@H]2OC(=O)C[C@@]23C(=O)O[C@@H]2OC(=O)[C@H](O)[C@]213` was tested, and the inhibition was -1.05% (inactive).
